# Laboratory results taken from article PMC9911399, “Two distinct binding modes provide the RNA-binding protein RbFox with extraordinary sequence specificity”.
# Substitutions are numbered along the chain they refer to; changes in the protein carry UniProt numbers. Over roughly 16,000 sequences, “ka relative to ugcaugu” has its median near 0.096; the highest 2% begin near 0.35. The sample holds the highest values, similar sequences and a random draw of the others, so the mix is not that of the screen.
# T1: RBFOX1 RRM RbFoxmut (Fox-RRM*) (Homo sapiens, UniProt Q9NWB1 109-208, R118D;E147R;N151S;E152T)
# T1 sequence: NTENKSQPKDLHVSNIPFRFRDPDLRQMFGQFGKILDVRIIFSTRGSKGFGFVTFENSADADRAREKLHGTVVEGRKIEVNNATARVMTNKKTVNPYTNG
# B1: CACAAUA (DNA:RNA)
# RNA: GGGAGACCGGAAUUCAGAUUGUCCCACAAUAUUAAAUCCCGUCGUAGCCACCA
# DNA 1: CAATCTGAATTCCGGTCTCCC
# DNA 2: TGGTGGCTACGACGGGATT
# B2: CGUCAUC (DNA:RNA)
# RNA: B1 RNA with A26G, C27U, A28C, A31C
# DNA 1: CAATCTGAATTCCGGTCTCCC
# DNA 2: TGGTGGCTACGACGGGATT
# B3: CGGUAUC (DNA:RNA)
# RNA: B1 RNA with A26G, C27G, A28U, A31C
# DNA 1: CAATCTGAATTCCGGTCTCCC
# DNA 2: TGGTGGCTACGACGGGATT
# B4: CGGAAUC (DNA:RNA)
# RNA: B1 RNA with A26G, C27G, A31C
# DNA 1: CAATCTGAATTCCGGTCTCCC
# DNA 2: TGGTGGCTACGACGGGATT
# B5: GGGAAUC (DNA:RNA)
# RNA: B1 RNA with C25G, A26G, C27G, A31C
# DNA 1: CAATCTGAATTCCGGTCTCCC
# DNA 2: TGGTGGCTACGACGGGATT
# B6: GGUAUCU (DNA:RNA)
# RNA: B1 RNA with C25G, A26G, C27U, A29U, U30C, A31U
# DNA 1: CAATCTGAATTCCGGTCTCCC
# DNA 2: TGGTGGCTACGACGGGATT
# B7: GGAGAUC (DNA:RNA)
# RNA: B1 RNA with C25G, A26G, C27A, A28G, A31C
# DNA 1: CAATCTGAATTCCGGTCTCCC
# DNA 2: TGGTGGCTACGACGGGATT
# B8: GGGCAUC (DNA:RNA)
# RNA: B1 RNA with C25G, A26G, C27G, A28C, A31C
# DNA 1: CAATCTGAATTCCGGTCTCCC
# DNA 2: TGGTGGCTACGACGGGATT
# B9: CGGCAUC (DNA:RNA)
# RNA: B1 RNA with A26G, C27G, A28C, A31C
# DNA 1: CAATCTGAATTCCGGTCTCCC
# DNA 2: TGGTGGCTACGACGGGATT
# B10: GGGUAUC (DNA:RNA)
# RNA: B1 RNA with C25G, A26G, C27G, A28U, A31C
# DNA 1: CAATCTGAATTCCGGTCTCCC
# DNA 2: TGGTGGCTACGACGGGATT
# B11: CGUAAUC (DNA:RNA)
# RNA: B1 RNA with A26G, C27U, A31C
# DNA 1: CAATCTGAATTCCGGTCTCCC
# DNA 2: TGGTGGCTACGACGGGATT
# B12: GGCAUCU (DNA:RNA)
# RNA: B1 RNA with C25G, A26G, A29U, U30C, A31U
# DNA 1: CAATCTGAATTCCGGTCTCCC
# DNA 2: TGGTGGCTACGACGGGATT
# B13: GUUAAUC (DNA:RNA)
# RNA: B1 RNA with C25G, A26U, C27U, A31C
# DNA 1: CAATCTGAATTCCGGTCTCCC
# DNA 2: TGGTGGCTACGACGGGATT
# B14: UUGGUAC (DNA:RNA)
# RNA: GGGAGACCGGAAUUCAGAUUGUCCUUGGUACUUAAAUCCCGUCGUAGCCACCA
# DNA 1: CAATCTGAATTCCGGTCTCCC
# DNA 2: TGGTGGCTACGACGGGATT
# B15: CGUCAGG (DNA:RNA)
# RNA: B1 RNA with A26G, C27U, A28C, U30G, A31G
# DNA 1: CAATCTGAATTCCGGTCTCCC
# DNA 2: TGGTGGCTACGACGGGATT
# B16: ACUGCGG (DNA:RNA)
# RNA: B14 RNA with U25A, U26C, G27U, U29C, A30G, C31G
# DNA 1: CAATCTGAATTCCGGTCTCCC
# DNA 2: TGGTGGCTACGACGGGATT
# B17: UAAAUAU (DNA:RNA)
# RNA: B14 RNA with U26A, G27A, G28A, C31U
# DNA 1: CAATCTGAATTCCGGTCTCCC
# DNA 2: TGGTGGCTACGACGGGATT
# B18: UCUACGU (DNA:RNA)
# RNA: B1 RNA with C25U, A26C, C27U, A29C, U30G, A31U
# DNA 1: CAATCTGAATTCCGGTCTCCC
# DNA 2: TGGTGGCTACGACGGGATT
# B19: AGUUUCU (DNA:RNA)
# RNA: B14 RNA with U25A, U26G, G27U, G28U, A30C, C31U
# DNA 1: CAATCTGAATTCCGGTCTCCC
# DNA 2: TGGTGGCTACGACGGGATT
# B20: UAGACCC (DNA:RNA)
# RNA: B14 RNA with U26A, G28A, U29C, A30C
# DNA 1: CAATCTGAATTCCGGTCTCCC
# DNA 2: TGGTGGCTACGACGGGATT
# B21: UUGAUUG (DNA:RNA)
# RNA: B14 RNA with G28A, A30U, C31G
# DNA 1: CAATCTGAATTCCGGTCTCCC
# DNA 2: TGGTGGCTACGACGGGATT
# B22: UUGAAAU (DNA:RNA)
# RNA: B14 RNA with G28A, U29A, C31U
# DNA 1: CAATCTGAATTCCGGTCTCCC
# DNA 2: TGGTGGCTACGACGGGATT
# B23: UUGAAUG (DNA:RNA)
# RNA: B1 RNA with C25U, A26U, C27G, A31G
# DNA 1: CAATCTGAATTCCGGTCTCCC
# DNA 2: TGGTGGCTACGACGGGATT
# B24: UUGAUCC (DNA:RNA)
# RNA: B14 RNA with G28A, A30C
# DNA 1: CAATCTGAATTCCGGTCTCCC
# DNA 2: TGGTGGCTACGACGGGATT
# B25: UUGAAUC (DNA:RNA)
# RNA: B14 RNA with G28A, U29A, A30U
# DNA 1: CAATCTGAATTCCGGTCTCCC
# DNA 2: TGGTGGCTACGACGGGATT
# B26: UUAAAUC (DNA:RNA)
# RNA: B1 RNA with C25U, A26U, C27A, A31C
# DNA 1: CAATCTGAATTCCGGTCTCCC
# DNA 2: TGGTGGCTACGACGGGATT
# B27: UUGAUUC (DNA:RNA)
# RNA: B14 RNA with G28A, A30U
# DNA 1: CAATCTGAATTCCGGTCTCCC
# DNA 2: TGGTGGCTACGACGGGATT
# B28: UUGUUGA (DNA:RNA)
# RNA: B14 RNA with G28U, A30G, C31A
# DNA 1: CAATCTGAATTCCGGTCTCCC
# DNA 2: TGGTGGCTACGACGGGATT
# B29: UUAAAUG (DNA:RNA)
# RNA: B1 RNA with C25U, A26U, C27A, A31G
# DNA 1: CAATCTGAATTCCGGTCTCCC
# DNA 2: TGGTGGCTACGACGGGATT
# B30: CCAAUUG (DNA:RNA)
# RNA: B1 RNA with A26C, C27A, A29U, A31G
# DNA 1: CAATCTGAATTCCGGTCTCCC
# DNA 2: TGGTGGCTACGACGGGATT
# B31: GUGGUAG (DNA:RNA)
# RNA: B14 RNA with U25G, C31G
# DNA 1: CAATCTGAATTCCGGTCTCCC
# DNA 2: TGGTGGCTACGACGGGATT
# Biological target: T1, RBFOX1 RRM RbFoxmut (Fox-RRM*)
# Test: EMSA; HiTS-Eq, 1 nM pool, 10 min; buffer printed only for the single-RNA assays: 10 mM Tris pH 7.5, 150 mM NaCl, 3.4 mM EDTA, 0.001% NP-40, 30 C
# Details: tags: His6 N-terminal (pET28a); label: 5' 32P
# Summary of the method: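 A pool of RNA with 7 randomized nucleotides, 5′-radiolabelled and with DNA-annealed flanks, was equilibrated at 1 nM for 10 min in 50 µL with purified RbFox RRM, wild type or mutant, across increasing protein concentrations. Free RNA was separated by 8% native PAGE, excised, reverse-transcribed, barcoded by PCR and sequenced. Relative association constants were obtained from read-count changes of each RNA species versus the control reaction and normalised to the cognate motif.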
row,Binder,binding signal
1,B1,0.084 KA relative to UGCAUGU
2,B2,0.0997 KA relative to UGCAUGU
3,B3,0.245 KA relative to UGCAUGU
4,B4,0.436 KA relative to UGCAUGU
5,B5,0.494 KA relative to UGCAUGU
6,B6,0.206 KA relative to UGCAUGU
7,B7,0.155 KA relative to UGCAUGU
8,B8,0.396 KA relative to UGCAUGU
9,B9,0.261 KA relative to UGCAUGU
10,B10,0.409 KA relative to UGCAUGU
11,B11,0.0673 KA relative to UGCAUGU
12,B12,0.27 KA relative to UGCAUGU
13,B13,0.0571 KA relative to UGCAUGU
14,B14,0.144 KA relative to UGCAUGU
15,B15,0.113 KA relative to UGCAUGU
16,B16,0.0963 KA relative to UGCAUGU

row,Binder,binding signal
1,B17,0.0636 KA relative to UGCAUGU
2,B18,0.118 KA relative to UGCAUGU
3,B19,0.0838 KA relative to UGCAUGU
4,B20,0.0507 KA relative to UGCAUGU
5,B21,0.381 KA relative to UGCAUGU
6,B22,0.0963 KA relative to UGCAUGU
7,B23,1.17 KA relative to UGCAUGU
8,B24,0.0834 KA relative to UGCAUGU
9,B25,0.374 KA relative to UGCAUGU
10,B26,0.0555 KA relative to UGCAUGU
11,B27,0.196 KA relative to UGCAUGU
12,B28,0.0998 KA relative to UGCAUGU
13,B29,0.0888 KA relative to UGCAUGU
14,B30,0.0976 KA relative to UGCAUGU
15,B31,0.181 KA relative to UGCAUGU
